Measured values published in ChEMBL document CHEMBL4513216, “Probing the Open Global Health Chemical Diversity Library for Multistage-Active Starting Points for Next-Generation Antimalarials” (ACS Infect Dis, 2020).
About 8,600 (12%) of roughly 69,000 compounds showed an effect of 50% or more. Shown is part of a subset that was picked to be rich in strong results.

test system: Plasmodium berghei; assay: Screen against P. berghei liver stage (PbLuc), transformed with Luciferase, at 10uM; format: functional, HepG2; settings: tested at 10 uM

Structure (SMILES) | INHIBITION [%]
Cc1n[nH]c(C)c1CC(=O)N1CCC(O)(CN2CCOCC2)C1 (stereo unspecified) | -23.55
O=C(NCc1ccccn1)[C@]12COC[C@H]1CN(Cc1ccccc1F)C2 | -13.2
O=C(NCc1cccs1)c1nc2c(o1)CN(CC1CC1)C2 | -31.4
CC(C)c1nc(CN(C)C(=O)CNC(N)=O)cs1 | 41.5
N#Cc1ccc(OCC(O)CN2CCC(c3ccn[nH]3)CC2)cc1 (stereo unspecified) | 7.08
CCN(CC)S(=O)(=O)c1cccc(C(=O)N(C)Cc2ccsc2)c1 | -61.4
c1cncc(-c2noc(CNc3ncnc4c3CCNCC4)n2)c1 | 8.74
CC(=O)N1CCc2nc(N3CCCC3)nc(C)c2C1 | 34.6
NC(=O)c1ccnc(N2CCN(Cc3ccc(F)cc3Cl)CC2)c1 | 83.2
COc1ccc(N2CCN(CC(O)c3cc(C)ccc3C)CC2)cc1 (stereo unspecified) | 69.8
COCc1cncc2c1CCN(C(=O)c1ccc(C#N)cc1)C2 | 5.89
COc1ccccc1CN1C[C@@H](F)[C@@H](OCc2nc3ccccc3[nH]2)C1 | 45.2
Cc1cnc(C)c(N2CCN(Cc3ccc(-c4cc[nH]n4)o3)CC2)n1 | -7.48
COc1ccc(C(=O)C2CCCN(Cc3ccon3)C2)c(OC)c1 (stereo unspecified) | 47.7
CCC(C)N(Cc1sccc1C)C(=O)c1cnc[nH]1 (stereo unspecified) | 9.41
CN1CCCC1c1cccc(Cc2ccc(F)cc2)n1 (stereo unspecified) | 100
Cc1cnc(N2CCC3(CC(=O)N(Cc4csc(C)n4)C3)C2)nc1 (stereo unspecified) | 54.7
Cc1cnn(CC2CCCN2C(=O)c2ccc(F)c(F)c2)c1 (stereo unspecified) | -63.3
c1cc(-c2n[nH]cc2-c2ccnc(N3CCCC3)n2)ccn1 | 33.7
O=C(c1ccoc1)N1CCC2(CC1)C(=O)N(CC1CC1)c1ccccc12 | 29.7
Fc1ccccc1CN(CCCn1ccnc1)CC1CCOC1 (stereo unspecified) | 1.62
Cc1ccc(C(=O)N2CCC(O)(CN3CCc4ccccc4C3)C2)s1 (stereo unspecified) | 51.5
Cc1cc(C)n(Cc2cccc(C(=O)NCCSCC(C)(C)O)c2)n1 | 0.426
Cc1noc(NC(=O)c2ccc(OC(F)(F)F)cc2)n1 | 87.6

Structure (SMILES) | INHIBITION [%]
Cc1nn2cc(CNc3nccc(CCC(F)(F)F)n3)nc2s1 | -4.91
CN(C)C(=O)NC[C@@H]1OC[C@H]2CN(Cc3cccc(F)c3)CC[C@H]21 | 69.6
Cc1cc(C)n(CC2CCN(CC(O)COc3ccccc3)CC2)n1 (stereo unspecified) | 26.8
N[C@@H]1c2ccccc2C2(CCN(C(=O)c3ccc(Cl)cn3)CC2)[C@H]1O | 37.1
Cn1cccc(NC(=O)NCCc2cccc(O)c2)c1=O | 57.3
CN(C)C(=O)CO[C@H]1CN(Cc2cccc(C#N)c2)[C@@H]2COC[C@H]12 | 7.31
O=C(CN1CCCCC1Cn1cncn1)Nc1ccncc1 (stereo unspecified) | 23.2
O=C(COc1coc(CN2CCCCC2)cc1=O)NCc1ccccc1 | 9.48
Cn1cncc1C(=O)N1CCOC2(COCCN(CC3CC3)C2)C1 (stereo unspecified) | -8.23
CN1CCC(Cc2cncc(-c3ccccc3C(=O)O)n2)C1 (stereo unspecified) | 56
CCCc1nc(C(=O)NCCN2CCC(c3ccccc3C)C2)cs1 (stereo unspecified) | 85.1
CC(Cc1cccc(Cl)c1)NC(=O)NCc1ncnn1C (stereo unspecified) | 64.3
Cc1noc(CNC(=O)c2ccccc2-n2cc(CN)cn2)n1 | 20.8
c1cc2ccc(N3CCN(Cc4ccc5c(c4)OCO5)CC3)nc2[nH]1 | 44.7
COCCc1noc(CN2CCOC(Cn3cc(C)cn3)C2)n1 (stereo unspecified) | -90.9
CC(=O)c1c(F)cccc1N1CCC(NS(=O)(=O)c2ccccc2)CC1 | 78
COc1ccc(CC(=O)NC2CCc3nc(C)cn3C2)cc1 (stereo unspecified) | 46.6
O=C1NCCN(C(=O)CCN2CCCO2)C1c1cccc(F)c1 (stereo unspecified) | 5.15
Cn1nnnc1SC1CCCN(c2ccccc2Cl)C1=O (stereo unspecified) | -40
Cc1oncc1C(=O)N1CC2CC1(C(=O)N1CCCC1)C2 | -15.9
CC(C)C(=O)NC(Cc1cc(N(C)C)nc(C2CC2)n1)c1ccccc1 (stereo unspecified) | 45.9
CC(NC(=O)Nc1nccs1)C(=O)NC1CCCC1 (stereo unspecified) | 40.2
O=C(NCCOc1ccc(C(F)(F)F)cn1)c1ccoc1 | 57.5
NS(=O)(=O)c1ccc(C(=O)N2CCCC2c2ccccc2)o1 (stereo unspecified) | 12.7

Structure (SMILES) | INHIBITION [%]
COC[C@@]12CCO[C@@H]1CCN(C(=O)c1ccc(F)c(F)c1)C2 | -30.6
Cc1cc(C)nc(N2CCC(C(=O)Nc3ccc(C(C)C)cc3)CC2)n1 | 20.2
CC(C)N1CCC2(CC1)CC(NCc1ccccn1)c1ccccc1O2 (stereo unspecified) | 7.31
COc1ncccc1CN1CCn2c(Cn3cncn3)cnc2C1 | 7.96
Cc1ccccc1C(=O)N1C[C@@H]2C(CN(C)CCc3ccccn3)[C@@H]2C1 (stereo partly specified) | 55.4
O=C1COC2(CCN(Cc3ccco3)CC2)CN1CCn1cccn1 | 4.02
CCC1(CO)CCCN(c2ncccc2C#N)C1 (stereo unspecified) | 5.14
CC(C)Cc1nc(CN2CCCC2Cn2cncn2)no1 (stereo unspecified) | 9.85
CCCNC(=O)Nc1cccc2c1CCN(S(C)(=O)=O)C2 | -9.48
CN(C)C1(CNC(=O)CC=Cc2ccc(F)cc2)CCOCC1 | -18
Cc1nnc2ccc(N3CCN(CCc4ccccn4)CC3)nn12 | -57.4
COC(=O)c1cc(OCC2CCC2)cc(C(=O)N[C@@H]2CNCC[C@H]2O)c1 | 11.9
Cc1nc(NC2CCCCC2)cc(C2CCCNC2)n1 (stereo unspecified) | 28.3
c1cnc(N2CCC3(COCCN(CC4CC4)C3)C2)nc1 (stereo unspecified) | 46.1
CCc1noc(CN2CCN(C(=O)OC(C)(C)C)C(C)C2)n1 (stereo unspecified) | 20.4
O=C1CCNc2ncc(-c3cccc(Cl)c3)cc2CN1C1CC1 | 2.55
CCOc1cccc(CCNC(=O)Cc2cccc(O)c2)n1 | 37.2
CCN(Cc1ccccc1)C1CCN(c2cc(C)nn2C)C1=O (stereo unspecified) | 57.2
Cc1ccc(C(C)NC(=O)N2CCNC(=O)CC2)cc1F (stereo unspecified) | 42.3
Cc1csc(N2CCN(C3CCc4ccccc4C3)CC2)n1 (stereo unspecified) | 53
Cc1ccc(-c2nc(C(=O)N3CCN(C(=O)N(C)C)CC3)cs2)c(C)c1 | -4.865
Cc1ccoc1C(=O)N1CC[C@@]2(C[C@H](NS(C)(=O)=O)CCO2)C1 | 18.5
O=C(NCc1ccccc1Cn1cncn1)N1CCCC1 | -33.3
